# HIF-2a inh: HIF-2a inhibition. 786-0 RCC cells HIF-2a reporter, luciferase luminescence, overnight. inhibition, % at 18.8 µM. actives 0.72% (n = 360,000);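 active = inhibition of the luminescence signal of 40% or more relative to plate controls, in a single-dose primary screen at 18.75 µM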
# CF NFkB inh: blocks PAF-induced NF-kB reporter in cystic fibrosis cells; AID 588850; inhibition, % at 5 µM; actives 0.86% (n = 360,000); KKLEB NF-kB-GFP reporter, GFP fluorescence overnight;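 active = at least 50% inhibition at 5 µM, scaled per plate between neutral and stimulator controls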;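 also: PAF is a Pseudomonas aeruginosa culture filtrate used as stimulus; plate controls were PAF-stimulated DMSO wells for no effect and unstimulated DMSO wells for full effect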
# LMP1 NFkB inh: inhibitors of Epstein-Barr LMP1-induced NF-kappaB reporter; LMP1-induced NF-kappaB luciferase reporter cells, luminescence; inhibition, % at 12.5 µM; actives 0.69% (n = 350,000); AID 504558; in the data active = inhibition above about 41%;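 also: 0% = neutral control wells and 100% = reference inhibitor control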
# MITF TRPM1 inh: reduces MITF-dependent TRPM1 promoter luciferase signal; SK-MEL-5 TRPM1 promoter luciferase, 24 h; inhibition, % at 12.5 µM; actives 0.83% (n = 330,000); AID 488899;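 active = mean inhibition across replicates of 60% or more, whatever share of single replicates reaches that level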
# KKLEB tox: CF airway cell cytotoxicity counter-screen. KKLEB CF airway cells viability, ATPlite luminescence, overnight; hits give low values; cells stimulated with P. aeruginosa culture filtrate. activity change (cytotoxicity), % at 5 µM. actives 0.36% (n = 360,000);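 active = corrected activity change at or below -50% at 5 µM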
# Peg3 promoter: inhibitors of Peg3 promoter | actives 1.7% (n = 360,000) | HeLa PEG-Prom luciferase reporter, luminescence, overnight | AID 588405 | inhibition, % at 20 µM;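 active = inhibition of at least 50% at 20 µM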
# Mdm2 MdmX conf: confirmation of inhibitors of human Mdm2/MdmX interaction, set 2; SaOS-2 split-luciferase Mdm2/MdmX complementation, luminescence; actives 99% (n = 740); AID 504601; shares compounds with HIF-2a inh; inhibition, % at 8 µM;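 active = mean inhibition of the luminescence signal across two replicates at or above 26 percent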
# Target sequence (O15151 whole entry, looked up): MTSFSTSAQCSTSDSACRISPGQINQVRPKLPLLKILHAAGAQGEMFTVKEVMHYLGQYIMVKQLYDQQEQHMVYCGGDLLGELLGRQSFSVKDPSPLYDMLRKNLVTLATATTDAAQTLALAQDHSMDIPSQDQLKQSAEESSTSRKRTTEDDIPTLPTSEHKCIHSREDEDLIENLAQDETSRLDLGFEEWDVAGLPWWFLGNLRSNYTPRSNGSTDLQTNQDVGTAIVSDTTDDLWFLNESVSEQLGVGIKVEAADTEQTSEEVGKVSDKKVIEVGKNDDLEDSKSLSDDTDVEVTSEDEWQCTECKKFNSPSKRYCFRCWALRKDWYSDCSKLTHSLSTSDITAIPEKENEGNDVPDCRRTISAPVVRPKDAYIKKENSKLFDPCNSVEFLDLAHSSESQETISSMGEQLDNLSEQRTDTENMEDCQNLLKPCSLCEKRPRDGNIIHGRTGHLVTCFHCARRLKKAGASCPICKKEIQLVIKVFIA
# Target sequence (Q00987 whole entry, looked up): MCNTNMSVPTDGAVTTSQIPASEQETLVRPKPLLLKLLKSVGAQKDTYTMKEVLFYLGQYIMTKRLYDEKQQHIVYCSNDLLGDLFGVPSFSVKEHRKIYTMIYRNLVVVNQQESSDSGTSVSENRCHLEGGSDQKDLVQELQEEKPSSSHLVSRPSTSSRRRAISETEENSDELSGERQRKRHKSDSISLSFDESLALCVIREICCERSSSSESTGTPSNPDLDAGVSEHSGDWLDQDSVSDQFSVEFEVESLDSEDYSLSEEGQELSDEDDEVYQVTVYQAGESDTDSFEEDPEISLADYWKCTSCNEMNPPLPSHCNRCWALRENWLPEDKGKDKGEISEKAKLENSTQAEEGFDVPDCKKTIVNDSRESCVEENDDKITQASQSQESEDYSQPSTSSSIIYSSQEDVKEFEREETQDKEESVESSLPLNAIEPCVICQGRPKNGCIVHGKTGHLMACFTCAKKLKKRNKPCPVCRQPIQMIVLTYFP
# HIF-2a conf: confirmation of HIF-2a inhibitors; shares compounds with HIF-2a inh; 786-0 RCC cells, HIF-2a luciferase reporter luminescence, overnight; inhibition, % at 18.8 µM; actives 56% (n = 1,800); AID 651580;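 active = mean inhibition across four replicates of at least 40 percent at the single tested concentration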
# HIF-1a cs: counter-screen for HIF-2a inhibitors: HIF-1a inhibition in MiaPaCa-2 cells; shares compounds with HIF-2a inh; MiaPaCa-2 HIF-1a luciferase reporter, desferoxamine, overnight; inhibition, % at 18.8 µM; actives 72% (n = 1,800); AID 651589;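 active = mean inhibition of the reporter signal across four replicates at the single tested dose of 50% or more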
# Numbers without * were called inactive; . = no result shown. Sampled rows, rich in hits. Any-hit rate of the full collection: about 3%.
SMILES,HIF-2a inh,CF NFkB inh,LMP1 NFkB inh,MITF TRPM1 inh,KKLEB tox,Peg3 promoter,HIF-2a conf,HIF-1a cs,others
CCN(CC)Cc1c(O)ccc2c([N+](=O)[O-])c(C)n(-c3ccc(OC)cc3)c12,25,82*,37,0,-23,12,.,.,Mdm2 MdmX conf=84*
C[C@@H](NC(=O)[C@@H]1CCCN1C(=O)[C@@H]1CCCN1C(=O)OC(C)(C)C)c1ccccc1,-7,.,.,.,.,.,.,.,
Cc1ccc2nc(N(CCCN(C)C)C(=O)c3ccc(S(=O)(=O)N4CCc5ccccc5C4)cc3)sc2c1,88*,-91,-54,76*,-50,101*,43*,99*,
N#C/C(=N\Nc1ccccc1)C(N)=S,-7,18,22,13,-5,6,.,.,
C[C@H]1CN([C@@H](C)CO)C(=O)c2cc(Br)cnc2O[C@H]1CN(C)C(=O)C1CCC1,7,-30,2,.,6,3,.,.,
CCCNC(=O)C1(C)CCN(Cc2ccc(Oc3ccccc3)cc2)C1 (configuration not stated),6,-14,.,.,14,-1,.,.,
COc1cc(CN2C(=O)C(C)ON=C2c2cccs2)cc(OC)c1 (configuration not stated),-5,-4,.,.,4,14,.,.,
NC(=O)c1cc2ccncc2c2ccccc12,33,79*,35,-9,-7,-16,.,.,Mdm2 MdmX conf=98*
COc1ccc(NC(=O)C[C@H]2C(=O)N(c3ccc(OC)cc3)C[C@@H]2CSC)cc1,-11,-12,9,.,6,7,.,.,
CC(C)Oc1ccc(S(=O)(=O)N2CCOCC2)cc1NC(=O)CSC(=S)N1CCCC1,17,-6,-10,.,11,22,.,.,
Cc1cc(C(=O)CCl)c(C)n1CCc1ccc(Cl)cc1,48*,30,3,78*,-30,98*,49*,105*,
N#CC1C(=O)NC(c2ccccc2)=CC1c1ccccc1 (configuration not stated),7,2,2,12,-9,11,.,.,
O=C(Cc1ccc(Cl)cc1)NCCc1c[nH]c2ccccc12,1,14,1,6,-5,5,.,.,
OCCCNc1c2ccccc2nc2ccccc12,6,-126,-87,83*,6,104*,.,.,Mdm2 MdmX conf=97*
CC(C)(C)c1ccc(Oc2ccc(NC(=O)c3ccccc3C(=O)O)cn2)cc1,56*,10,.,.,-12,12,51*,35,
Cc1ccc(-n2nc3ccc(N)cc3n2)c(C)c1,56*,-37,9,6,5,-174,76*,17,
CCOC(=O)Cc1csc(N/N=C/c2ccc(C(F)(F)F)cc2)n1,58*,13,25,13,-2,-53,58*,17,
O=C1N2CCCCC1(Sc1ccccc1)CCC2 (configuration not stated),-3,.,.,.,.,.,.,.,
COC(=O)c1ccc(CC(=O)c2ccc(O)cc2O)o1,12,1,0,19,-10,9,.,.,
N#CCc1ccc(NC(=O)/C=C/c2ccc([N+](=O)[O-])o2)cc1,65*,-28,30,100*,-13,106*,48*,105*,
COC(=O)COc1ccc(S(=O)(=O)N2CCN(c3ccccc3F)CC2)cc1,66*,-2,-4,4,5,11,12,-1,
CC1=C(/C=C/C(=O)O)C(C)(C)CCC1,4,8,-3,5,-16,10,.,.,
CCCOc1ccc(C(=O)C(c2ccccc2)N2CCOCC2)cc1 (configuration not stated),2,19,1,-2,-14,8,.,.,
N#Cc1ccsc1NC(=O)COC(=O)CCCSc1nc2ccccc2s1,64*,8,-14,14,0,10,69*,53*,
Cc1ccc(CN2CC(N3CC=CC3)CS2(=O)=O)cc1 (configuration not stated),-10,0,.,.,-3,7,.,.,
SMILES,HIF-2a inh,CF NFkB inh,LMP1 NFkB inh,MITF TRPM1 inh,KKLEB tox,Peg3 promoter,HIF-2a conf,HIF-1a cs,others
O=c1cc(C(Cl)(Cl)Cl)oc2c1ccc1ccccc12,35,6,29,69*,8,106*,.,.,Mdm2 MdmX conf=103*
COc1c(Cl)cc(Cl)cc1/C=N/NC(=O)c1nnn(-c2nonc2N)c1CN1CCC(C)CC1,10,8,-10,13,15,0,.,.,
CC1CCN(C(=O)c2ccc(NC3=C(Cl)C(=O)N(Cc4ccccc4)C3=O)cc2)CC1,-2,12,6,0,-4,40,.,.,
O=C(CNC(=O)c1ccccc1F)NCCN1C(=O)S/C(=C\c2ccc3c(c2)OCO3)C1=O,14,-12,-8,-13,-2,-48,.,.,
COc1cc(/C=C/[N+](=O)[O-])ccc1OC(=O)c1cc2ccccc2oc1=O,61*,35,15,54,-4,69*,34,38,
O=[N+]([O-])CC(c1ccccc1)c1c[nH]c2ccccc12 (configuration not stated),13,8,.,.,2,33,.,.,
O=C(CN(c1cccc(C(F)(F)F)c1)S(=O)(=O)c1ccc(Cl)c([N+](=O)[O-])c1)NCc1ccc(F)cc1,82*,9,4,44,1,88*,40,105*,
Cc1ccc(C)c(-c2nc3cc(N)ccc3o2)c1,65*,-30,-13,20,13,-167,70*,28,
NC(=O)c1c(N)[nH]c(C(=O)c2ccccc2)c1-c1ccccc1Br,-42,.,.,.,.,.,.,.,
CC(C)c1ccc(NC(=O)Nc2nc(C(N)C3CCCCC3)cs2)cc1 (configuration not stated),50*,45,.,.,-45,95*,11,106*,
CCC1(CC)C(C#N)C(=O)NC(=O)C1C#N (configuration not stated),3,-29,2,2,14,0,.,.,
O=[N+]([O-])/C=C/c1cn(Cc2ccc(Cl)cc2)c2ccccc12,51*,25,9,26,5,81*,29,85*,
COc1ccc(Cn2nnnc2C(c2cc3cccc(C)c3[nH]c2=O)N2CCN(C)CC2)cc1 (configuration not stated),41*,-24,-15,-11,-5,12,-3,10,
CCN(Cc1ccccc1)C(=O)c1cc(-c2ccc(OC)c(OC)c2)nc2ccccc12,11,-35,16,-2,-8,49,.,.,
